We go through 14 compounds from PubChem BioAssay.

The source made the active and inactive calls.

Experiment [1] has as its system Plasmodium falciparum Sir2 (PF13_0152, Sir2A). Put plainly: pfSir2 binders on small-molecule microarrays, primary screen, biochemical, small-molecule microarray, 635 nm fluorescence (AID 1098).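 Further: score merges spot fluorescence intensity with its signal-to-noise ratio.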 As to conditions: small-molecule microarray binding, fluorescence 635 nm; higher = more signal.
A short description of experiment [2]: small-molecule microarray binders of probe aDKK1, primary screen, biochemical, biotinylated probe, 635/667 nm fluorescence (AID 1099).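 Further: score merges 667nm spot fluorescence with signal to noise across triplicate slides; reference of the scale not given here.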 As to conditions: higher = more signal.
A short description of experiment [3]: small-molecule microarray binders of probe aCHRDL2, primary screen, biochemical, biotinylated probe, 635/667 nm fluorescence (AID 1100). As to conditions: higher = more signal.
The nature of experiment [4]: splicing luciferase reporter signal modulators, primary screen, spliceosome inhibition project, cell-based, HEK293, splice +/- reporter (AID 1101).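 Further: HEK293 cells carrying a splicing-competent luciferase reporter gene; test concentration not given here.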 Conditions: luminescence, 24 h, higher = more signal, called active from +8 up or from −8 down. Background: Reporter assays use an easily measured gene product as a stand-in for the process of interest.
Experiment [5] concerns the target Fibroblast growth factor 10 (Homo sapiens) (UniProt O15520). As to the kind of experiment: FGF10 binders on small-molecule microarrays, primary screen, biochemical, small-molecule microarray, 635 nm fluorescence (AID 1102). Conditions: FGF10 binding, fluorescence 635 nm, higher = more signal.
For experiment [6], the system named is glycogen synthase kinase-3 (GSK3A per assay name; protocol says GSK3B). As to the kind of experiment: GSK3 binders on small-molecule microarrays, primary screen, biochemical, small-molecule microarray, 635 nm fluorescence, GSK3A (AID 1103). Further: the record names both GSK3A and GSK3B. Conditions: small-molecule microarray binding, fluorescence 635 nm; higher = more signal.
In experiment [7] the target is Epidermal growth factor receptor (Homo sapiens) (UniProt P00533). As to the kind of experiment: EGFR binders on small-molecule microarrays, primary screen, biochemical, small-molecule microarray, 635 nm fluorescence (AID 1104).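 Further: score merges 667 nm emission intensity with spot signal to noise over triplicate slides.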 As to conditions: EGFR binding, higher = more signal.
Sequence of Epidermal growth factor receptor (Homo sapiens) (P00533 whole entry, looked up): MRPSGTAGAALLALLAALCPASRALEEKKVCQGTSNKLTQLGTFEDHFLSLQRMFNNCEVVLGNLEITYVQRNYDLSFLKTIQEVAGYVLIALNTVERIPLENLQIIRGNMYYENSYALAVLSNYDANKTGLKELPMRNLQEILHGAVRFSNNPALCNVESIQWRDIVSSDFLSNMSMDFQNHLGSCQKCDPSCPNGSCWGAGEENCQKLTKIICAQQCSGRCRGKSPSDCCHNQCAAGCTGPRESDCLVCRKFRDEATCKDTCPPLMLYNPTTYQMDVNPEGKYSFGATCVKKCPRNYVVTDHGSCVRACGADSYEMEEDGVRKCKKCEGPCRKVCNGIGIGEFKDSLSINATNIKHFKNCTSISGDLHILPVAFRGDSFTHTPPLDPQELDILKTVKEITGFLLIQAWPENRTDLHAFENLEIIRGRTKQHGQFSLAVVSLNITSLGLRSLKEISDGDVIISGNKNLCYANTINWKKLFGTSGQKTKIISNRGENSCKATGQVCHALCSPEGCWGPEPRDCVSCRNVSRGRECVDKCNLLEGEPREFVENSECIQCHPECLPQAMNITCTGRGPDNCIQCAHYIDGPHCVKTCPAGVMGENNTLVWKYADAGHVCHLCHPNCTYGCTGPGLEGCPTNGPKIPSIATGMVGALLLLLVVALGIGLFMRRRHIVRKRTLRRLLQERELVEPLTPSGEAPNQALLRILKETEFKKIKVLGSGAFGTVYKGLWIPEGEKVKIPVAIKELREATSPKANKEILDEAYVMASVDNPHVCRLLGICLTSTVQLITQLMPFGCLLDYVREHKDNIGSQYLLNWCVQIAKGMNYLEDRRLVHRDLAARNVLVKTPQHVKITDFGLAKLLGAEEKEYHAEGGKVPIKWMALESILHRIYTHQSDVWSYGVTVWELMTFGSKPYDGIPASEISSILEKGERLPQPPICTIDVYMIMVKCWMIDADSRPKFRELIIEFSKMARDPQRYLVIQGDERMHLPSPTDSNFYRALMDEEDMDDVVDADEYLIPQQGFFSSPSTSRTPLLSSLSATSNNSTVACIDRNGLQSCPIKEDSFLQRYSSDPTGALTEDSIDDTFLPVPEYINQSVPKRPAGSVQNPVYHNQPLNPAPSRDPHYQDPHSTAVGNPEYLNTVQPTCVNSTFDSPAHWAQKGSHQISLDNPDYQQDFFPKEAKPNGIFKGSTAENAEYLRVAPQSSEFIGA
Experiment [8] concerns the target Follistatin-related protein 3 (Homo sapiens) (UniProt O95633). As to the kind of experiment: FSTL3 binders on small-molecule microarrays, primary screen, biochemical, small-molecule microarray, 635 nm fluorescence (AID 1105).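 Further: score merges emission near 667 nm and signal to noise per printed spot across three slides.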 Conditions: FSTL3 binding, higher = more signal.
For experiment [9], the target named is Dickkopf-related protein 1 (Homo sapiens) (UniProt O94907). As to the kind of experiment: DKK1 binders on small-molecule microarrays, primary screen, biochemical, small-molecule microarray, 635 nm fluorescence scan (AID 1106).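 Further: score merges emission near 667 nm with signal to noise over three replicate slides.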 Conditions: DKK1 binding, higher = more signal.
Sequence of Dickkopf-related protein 1 (Homo sapiens) (O94907 whole entry, looked up): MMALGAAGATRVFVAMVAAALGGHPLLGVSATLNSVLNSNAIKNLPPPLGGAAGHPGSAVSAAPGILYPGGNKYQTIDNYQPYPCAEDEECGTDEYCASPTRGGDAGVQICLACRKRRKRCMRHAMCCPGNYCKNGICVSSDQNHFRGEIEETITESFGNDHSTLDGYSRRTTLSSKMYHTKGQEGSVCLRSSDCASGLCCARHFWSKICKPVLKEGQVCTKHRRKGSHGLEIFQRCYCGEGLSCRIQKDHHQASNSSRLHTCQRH
Experiment [10] has as its system Inhibin beta A chain (activin A). Put plainly: INHBA (activin A) binders on microarrays, primary screen, biochemical, small-molecule microarray, 635 nm fluorescence scan (AID 1107).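 Further: mouse activin A protein probed at 4.33 µg/mL on printed slides; score merges bound-protein fluorescence near 667 nm with spot signal-to-noise.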 As to conditions: small-molecule microarray binding, higher = more signal.

Sequence of Fibroblast growth factor 10 (Homo sapiens) (O15520 whole entry, looked up): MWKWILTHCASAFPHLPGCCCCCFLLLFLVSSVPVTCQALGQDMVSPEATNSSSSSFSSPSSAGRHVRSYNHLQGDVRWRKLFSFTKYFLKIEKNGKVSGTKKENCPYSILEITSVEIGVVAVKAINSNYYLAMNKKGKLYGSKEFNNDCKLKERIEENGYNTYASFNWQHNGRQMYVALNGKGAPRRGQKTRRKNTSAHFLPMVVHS
Sequence of Follistatin-related protein 3 (Homo sapiens) (O95633 whole entry, looked up): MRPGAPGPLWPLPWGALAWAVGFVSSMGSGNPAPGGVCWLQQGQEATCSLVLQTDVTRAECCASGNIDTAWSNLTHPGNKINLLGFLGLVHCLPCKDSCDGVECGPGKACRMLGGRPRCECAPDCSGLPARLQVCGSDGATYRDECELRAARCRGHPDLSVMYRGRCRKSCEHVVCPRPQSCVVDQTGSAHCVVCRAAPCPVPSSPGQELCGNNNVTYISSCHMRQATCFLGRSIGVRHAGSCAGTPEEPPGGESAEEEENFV

`COc1ccc([Si](C)(C)[C@H]2[C@H](CCO)O[C@@]3(C(=O)N(C)c4c(Br)cc(C)cc43)[C@@H]2C)cc1`: the composite z-score in experiment [1] was 0.717; in [2], -0.0044; in experiment [3], 0.202; in experiment [5], 0.333; in experiment [6] it was 0.223; in experiment [7], 0.127. Further, the composite z-score in experiment [8] was 0.4; in experiment [9], 0.0138; in experiment [10], 0.449. Moreover, the z-score in [4] is 4.6 (inactive).

`C=CCNC(=O)[C@H]1[C@@H]2C(=O)O[C@@H](c3ccccc3)[C@@H](c3ccccc3)N2[C@@H](c2ccc(OCCO)cc2)[C@]12C(=O)Nc1ccc(C#CC3=CCCCC3)cc12`: the composite z-score was 1.25 in experiment [1]; -0.488 in experiment [2]; 0.171 in [3]; 0.929 in experiment [5]; 1.05 in experiment [6]; 0.293 in experiment [7]. In addition, the composite z-score in [8] was 0.881; in [9], 0.183; in experiment [10], 0.543. The z-score in experiment [4] is -1.24 (inactive).

As for `CC(C)N1C(=O)[C@@]2(Cc3ccccc31)c1ccccc1C(=O)N(C1CCCCC1)[C@H]2c1ccc(CO)cc1`, the composite z-score in experiment [1] was 1.15; in experiment [2] it was -0.307; in experiment [3], -0.194; in experiment [5], 0.206; in experiment [6], 0.856; in experiment [7], 0.507. Further, the composite z-score in [8] was 1.17; in experiment [9], 0.788; in [10], 0.899. Further, the z-score in experiment [4] is 0.0789 (inactive).

As for `CC(=O)N1Cc2ccccc2C[C@@]2(COC(c3ccc(OCCCO)cc3)=N2)C1=O`, the composite z-score amounted to 1.32 in [1]; 1.18 in [2]; 1.31 in experiment [3]; 0.649 in experiment [5]; 1.32 in [6]; 0.455 in experiment [7]. Further, the composite z-score in experiment [8] was found to be 1.13; in experiment [9], 0.438; in experiment [10], 1.09. For the same compound, the z-score in experiment [4] is -1.66 (inactive).

Take `CC(C)C[C@@H]1NC(=O)[C@H]2C[C@@H](C(=O)NCCCCCCN(C)C)[C@@H](c3ccc(O)cc3)N2C1=O`: the composite z-score in [1] was 1.44; in [2], 0.158; in [3], -0.0008; in experiment [5] it was 1.2; in [6], 1.32; in experiment [7], 0.653. Moreover, the results for the composite z-score in [8], in experiment [9] and in experiment [10] were 1.13, 1.4 and 1.12, respectively. Further, the z-score in experiment [4] is 0.561 (inactive).

For the compound `CC1CC/C=C\[C@H]2OC34C=CCN(c5ccc(Cl)cc5)C(=O)[C@H]3N(CCO)C(=O)[C@]4(C)C2C(=O)O1` (stereo not given in full), the composite z-score in experiment [1] is 0.111; in [2], -0.197; in [3] it was 0.693; in experiment [5], -0.379; in [6], -0.15; in experiment [7], -0.483. The composite z-score was -0.646 in experiment [8], -1.46 in experiment [9] and 1.27 in [10]. Also, the z-score in experiment [4] is 0.568 (inactive).

With `[N-]=[N+]=NCc1ccccc1[C@H]1OC(c2ccc(OCCCO)cc2)=N[C@@]1(Cc1ccccc1)C(=O)NCc1ccccc1`, the composite z-score came out at 0.173 in experiment [1]; 0.646 in experiment [2]; 0.894 in [3]; 0.672 in experiment [5]; 1.27 in experiment [6]; 0.169 in experiment [7]. Further, the composite z-score in experiment [8] is 0.231; in [9] it was -0.238; in experiment [10] it was -0.151. In [4], the z-score is 1.09 (inactive).

For the compound `O=C1NC(=O)C2C1C=CC(C(O)c1cccc3ccccc13)N2Nc1ccccn1` (stereo not given), the composite z-score in experiment [1] came to 0.621; in experiment [2], 0.103; in experiment [3], 0.15; in experiment [5], 0.522; in [6], 0.233; in experiment [7] it was 0.688. Moreover, the results for the composite z-score in experiment [8], in experiment [9] and in experiment [10] were 0.857, 0.31 and 0.924, respectively. For the same compound, the z-score in [4] was 1.03 (inactive).

As for `C=CCOC(=O)[C@@H]1[C@H]2C(=O)O[C@H](c3ccccc3)[C@H](c3ccccc3)N2[C@H](c2ccc(OCCOC(=O)[C@@H]3C[C@@H]4C(=O)N5CCC[C@H]5C(=O)N4[C@@H]3c3ccc(O)cc3)cc2)[C@@]12C(=O)Nc1ccc(I)cc12`, the composite z-score was 0.544 in experiment [1]; -0.627 in experiment [2]; -0.257 in experiment [3]; 0.624 in experiment [5]; 1.3 in experiment [6]; 0.555 in experiment [7]. Further, the composite z-score in experiment [8] is 0.913; in [9], 0.794; in experiment [10] it was -0.495. Besides, the z-score in experiment [4] is -1.98 (inactive).

Consider `COc1ccc(C(=O)O[C@H]2CC[C@]3(C)C4=C(CCC3C2(C)C)[C@]2(C)CC[C@H]([C@H](C)CCCC(C)C)[C@@]2(C)CC4)cc1` (stereo not given in full), for which the composite z-score was 0.0931 in experiment [1]; -0.287 in [2]; -0.384 in [3]; 0.205 in experiment [5]; 0.751 in experiment [6]; 0.302 in [7]. Further, the composite z-score in experiment [8] came to 0.561; in experiment [9], 0.458; in experiment [10] it was 0.225. For the same compound, the z-score in experiment [4] is -0.968 (inactive).

In the case of `COc1ccc([C@H]2OC[C@@H]3CC4(CC=CC4)C(=O)N32)cc1`, the composite z-score in experiment [1] is 0.165; in experiment [2] it was -0.231; in experiment [3], -0.147; in experiment [5], 0.93; in experiment [6] it was 0.784; in experiment [7], 1.04. The composite z-score in experiment [8] turned out to be 1.31; in [9], 1.42; in experiment [10] it was 1.25. Further, in experiment [4], the z-score was -0.297 (inactive).

For the compound `CCOC(=O)C=Cc1cc([N+](=O)[O-])ccc1O`, the composite z-score in experiment [1] is -0.551; in experiment [2] it was -0.14; in [3], -0.134; in [5] it was -0.395; in [6] it was -0.398; in experiment [7], -0.899. Moreover, the composite z-score in experiment [8] is -0.971; in experiment [9], -0.693; in experiment [10], -0.855. For the same compound, the z-score in [4] was -1.72 (inactive).

Take `C=CCN1C(=O)[C@]2(O[C@H](CCO)[C@@H]([Si](C)(C)c3ccc(OC)cc3)[C@@H]2C)c2cc(N3CCCCC3=O)ccc21`: the composite z-score in [1] turned out to be 0.914; in [2] it was 0.0375; in experiment [3], 0.0217; in experiment [5], 0.849; in experiment [6] it was 0.549; in experiment [7], 0.286. Also, the composite z-score in experiment [8] stood at 0.918; in experiment [9] it was 0.147; in [10] it was 0.247. In experiment [4], the z-score was -1.69 (inactive).

Consider `C=CCN1C(=O)[C@@]2(O[C@@H](CCO)[C@H]([Si](C)(C)c3ccc(OC)cc3)[C@H]2C)c2cc(NC(=O)c3ccc(OC)cc3)ccc21`, for which the composite z-score is 0.45 in experiment [1]; -0.138 in [2]; -0.46 in experiment [3]; 1.09 in experiment [5]; 0.587 in experiment [6]; 0.424 in experiment [7]. Moreover, the composite z-score in experiment [8] turned out to be 0.722; in experiment [9], 0.532; in experiment [10] it was 1.32. In addition, the z-score in experiment [4] is -0.491 (inactive).
